Assay [1] can be described thus: Nuclear factor erythroid 2-related factor 2/antioxidant responsive element (Nrf2/ARE) small molecule agonists: qHTS cell viability counter screen in human keratinocytes (AID 1919968; active means well fitted curve in the direction sought with a large enough effect in the repeat runs; an effect the other way counts as inactive or inconclusive; further: nearly all actives have a fitted effect of over 55% in size). In outline:
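Cytotoxicity was multiplexed with the Nrf2/ARE luciferase assay in the same wells. Stably transfected HaCaT keratinocytes were treated with test compounds for 23 h at 37 C. Cell viability was then measured by CellTiter-Fluor fluorescence.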
On the technique in general: In qHTS, concentration-response curves come from the screen itself.

Assay [2] in a line: Nuclear factor erythroid 2-related factor 2/antioxidant responsive element (Nrf2/ARE) small molecule agonists: luciferase reporter gene qHTS assay in human keratinocytes (AID 1919969). Further: nearly all actives have a fitted effect of over 35% in size. Further: potency means the concentration at half of the fitted maximal effect. On the technique in general: A reporter such as luciferase makes a cellular process visible.
Assay [3] deals with Gonadotropin-releasing hormone receptor (Homo sapiens) (UniProt P30968). The assay can be described thus: Human gonadotropin-releasing hormone receptor (GnRHR) small molecule agonists, calcium flux assay in GnRHR-HEK293 cells (AID 1920063). Further: nearly all actives have a fitted effect of over 35% in size. The method, boiled down: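 Agonist activity was measured as intracellular calcium flux in HEK293 cells engineered to stably express human GnRHR. After dye loading for 1 hour at 37 C, compounds in DMSO were added and fluorescence was followed for 3 minutes.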
Sequence of Gonadotropin-releasing hormone receptor (Homo sapiens) (P30968 whole entry, looked up): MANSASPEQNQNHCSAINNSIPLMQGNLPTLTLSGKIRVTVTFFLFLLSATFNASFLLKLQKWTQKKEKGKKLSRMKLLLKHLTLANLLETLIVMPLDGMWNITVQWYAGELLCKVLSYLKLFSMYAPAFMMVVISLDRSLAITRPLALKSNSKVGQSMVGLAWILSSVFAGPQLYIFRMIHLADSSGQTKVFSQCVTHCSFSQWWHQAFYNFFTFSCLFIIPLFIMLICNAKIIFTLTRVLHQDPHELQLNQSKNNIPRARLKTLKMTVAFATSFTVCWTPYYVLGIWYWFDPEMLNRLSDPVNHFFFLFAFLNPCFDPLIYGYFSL
Background: Calcium assays in cells follow changes in intracellular calcium, usually with a dye or a luminescent sensor.

The target in assay [4] is KiSS-1 receptor (Homo sapiens) (UniProt Q969F8). Briefly: Human kisspeptin (KISS1R) small molecule agonists, calcium flux assay in KISS1R-HEK293 cells (AID 1920064; active means well fitted curve in the direction sought with a large enough effect in the repeat runs; an effect the other way counts as inactive or inconclusive). In outline:
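Agonist activity is monitored as intracellular calcium rise in engineered HEK293 cells carrying human KISS1R. Cells are dye-loaded for 1 h at 37 C before compound addition, and fluorescence is recorded for 3 min.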

The nature of assay [5]: G protein-coupled receptor (GPCR) small molecule agonists, calcium flux assay: HEK293 wild type cell line counter screen (AID 1920065). In outline: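 Seed cells, incubate 18 h (37 C, 5% CO2); add calcium dye, 1 h at 37 C; pin-transfer compounds, ATP control or DMSO; read fluorescence 480/540 nm each second for 3 min.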
A short description of assay [6]: p53 small molecule agonists, cell-based qHTS assay with human liver microsomes (AID 1963577).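 Further: p53 response element beta-lactamase reporter cells with liver microsomes plus NADPH.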 In outline:
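Reporter activation was measured by LiveBLAzer fluorescence intensity in p53RE-bla cells, which had been exposed to compounds for 16 h at 37 C alongside 0.5 mg/mL human liver microsomes and 0.5 mg/mL NADPH (final concentrations).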

Assay [7] is described as follows: p53 small molecule agonists, cell-based qHTS assay with rat liver microsomes (AID 1963578). In outline: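 Compound in DMSO added to p53RE-bla cells 5 h post-plating; rat microsomes/NADPH 0.5 mg/mL final; 16 h, 37 C; LiveBLAzer 2 h RT.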
A short description of assay [8]: p53 small molecule agonists, cell-based qHTS assay with human liver microsomes: qHTS cell viability counter screen (AID 1963579). Further: nearly all actives have a fitted effect of over 45% in size. The method, boiled down:
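HLM-supplemented (0.5 mg/mL final) and NADPH-supplemented (0.5 mg/mL final) p53RE-bla cultures, 4,000 cells per well, were dosed with compounds in DMSO for 16 h at 37 C; luminescent ATP detection (CellTiter-Glo, 30 min, room temperature) quantified surviving cells.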

Assay [9] can be described thus: p53 small molecule agonists, cell-based qHTS assay with rat liver microsomes: qHTS cell viability counter screen (AID 1963580). Further: nearly all actives have a fitted effect of over 45% in size. In outline:
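Cytotoxicity counter screen: intracellular ATP measured by CellTiter-Glo luminescence in the same wells as the beta-lactamase reporter read, on HCT-116 p53RE-bla cells exposed 16 h at 37 C to compounds with rat liver microsomes and NADPH, each 0.5 mg/mL final.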

A short description of assay [10]: p53 small molecule agonists, cell-based qHTS assay: qHTS cell viability counter screen (AID 1963581). Further: nearly all actives have a fitted effect of over 45% in size. In outline: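 Viability was counter-screened in parallel with the p53 agonist reporter by measuring intracellular ATP luminescence in the same HCT-116 p53RE-bla wells after 16 h compound treatment at 37 C.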
Assay [11] deals with 5-hydroxytryptamine receptor 2A (Homo sapiens) (UniProt P28223). Briefly: 5-hydroxytryptamine receptor 2A (HTR2A) small molecule antagonists, cell-based qHTS assay (AID 1963586). Further: nearly all actives have a fitted effect of over 45% in size. The method, boiled down:
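CHO cells stably expressing human HTR2A were plated for 18 h at 37 C, then loaded with calcium dye for 1 h. Compounds were preincubated 5 min at room temperature before DOI (4 nM solution) was added. Kinetic fluorescence was read for 3 min.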

Assay [12] has the same target. The assay can be described thus: 5-hydroxytryptamine receptor 2A (HTR2A) small molecule agonists, cell-based qHTS assay (AID 1963587). Further: nearly all actives have a fitted effect of over 30% in size. The method, boiled down:
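CHO cells stably expressing human HTR2A, plated 18 h, loaded with calcium dye 1 h at 37 C. Agonist mode: compounds added and intracellular calcium fluorescence recorded kinetically for 2 min at 1 sec intervals.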

In assay [13] the target is Muscarinic acetylcholine receptor M1 (Homo sapiens) (UniProt P11229). The assay can be described thus: Cholinergic receptor muscarinic 1 (CHRM1) small molecule antagonists, cell-based qHTS assay (AID 1963588). Further: nearly all actives have a fitted effect of over 40% in size. Further: potency means the concentration at half of the fitted maximal effect. The method, boiled down:
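Compounds were tested at 15 concentrations in three independent runs. Dye-loaded CHRM1-CHO cells were exposed 5 min at room temperature before stimulation by acetylcholine added at 50nM. Intracellular calcium was read kinetically on FDSS for 3 min.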

Assay [14] shares this target. Briefly: Cholinergic receptor muscarinic 1 (CHRM1) small molecule agonists, cell-based qHTS assay (AID 1963589). Further: nearly all actives have a fitted effect of over 35% in size. The method, boiled down:
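Cells were plated and incubated 18 h at 37 C/5% CO2, loaded with calcium dye for 1 h at 37 C, then treated with compounds in DMSO. Fluorescence was recorded kinetically at 1 sec intervals.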

Assay [15] can be described thus: cAMP Responsive Elements (CRE) small molecule agonists, cell-based qHTS assay (AID 1963590). The method, boiled down: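 Cells carrying a CRE-driven beta-lactamase reporter (HEK 293T) are seeded, incubated overnight (18 h), and treated with test compounds for 3 h at 37 C; reporter activity is then detected with a FRET substrate after 2 h at room temperature.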
A short description of assay [16]: cAMP Responsive Elements (CRE) small molecule antagonists, cell-based qHTS assay (AID 1963591; active means well fitted inhibition curve with a large enough effect in the signal ratio in the repeat runs, not every such curve was filed as active; the % refers to the signal ratio). The method, boiled down:
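Cells (CRE-bla HEK 293T, DMEM with 10% dialyzed FBS and 25 mM HEPES) are seeded and incubated 18 h. Compounds are added with NKH477 agonist at 0.25 uM final for 3 h, then FRET substrate for 2 h.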

Assay [17] addresses Beta-2 adrenergic receptor (Homo sapiens) (UniProt P07550). The assay can be described thus: Adrenergic beta2 receptor (ADRB2) small molecule antagonists, cell-based qHTS assay (AID 1963592). Further: series mostly up to about 92 µM; nearly all actives have a fitted effect of over 50% in size. The method, boiled down:
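Assay format: CHO-ADRB2 cells, 18-20hr seeding at 37C/5% CO2, then compound plus 1nM isoproterenol agonist mix for 0.5hr RT. Homogeneous time-resolved fluorescence cAMP detection after 1hr, expressed as 665/615 nm ratio.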

For assay [18], the target named is D(2) dopamine receptor (Homo sapiens) (UniProt P14416). The assay can be described thus: Dopamine D2 receptor (DRD2) small molecule agonists, cell-based qHTS assay (AID 1963594). Further: nearly all actives have a fitted effect of over 35% in size. The method, boiled down: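 HEK293 cells stably expressing human DRD2, pre-treated with PDE inhibitor Ro20-1724 (0.1 mM final) and compound 10 min at room temperature, then stimulated with NKH477 (200nM […]) for 30 min. cAMP read by HTRF (665/620 nm).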
Sequence of D(2) dopamine receptor (Homo sapiens) (P14416 whole entry, looked up): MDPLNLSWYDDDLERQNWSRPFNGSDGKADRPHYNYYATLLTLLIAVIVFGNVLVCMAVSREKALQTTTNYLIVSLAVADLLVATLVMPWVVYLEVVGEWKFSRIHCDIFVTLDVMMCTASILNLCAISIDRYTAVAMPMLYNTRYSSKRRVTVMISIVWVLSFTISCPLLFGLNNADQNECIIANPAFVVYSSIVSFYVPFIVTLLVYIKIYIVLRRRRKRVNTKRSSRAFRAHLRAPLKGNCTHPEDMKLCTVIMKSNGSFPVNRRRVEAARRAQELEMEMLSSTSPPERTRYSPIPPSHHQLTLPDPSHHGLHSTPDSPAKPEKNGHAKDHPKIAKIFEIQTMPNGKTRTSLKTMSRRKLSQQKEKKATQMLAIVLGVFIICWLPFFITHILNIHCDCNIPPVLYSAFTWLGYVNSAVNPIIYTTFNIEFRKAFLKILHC

For assay [19] the target is unchanged. The assay can be described thus: Dopamine D2 receptor (DRD2) small molecule antagonists, cell-based qHTS assay (AID 1963595; active means well fitted inhibition curve with a large enough effect in the signal ratio in the repeat runs, with a control signal flat; the % refers to the signal ratio). In outline:
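In this cell-based antagonist screen, compounds act for 10 min at room temperature before a 30 min challenge with 12 nM quinpirole and 200 nM NKH477. cAMP is quantified by HTRF competition in DRD2-HEK293 cells containing 0.1 mM Ro20-1724.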

Assay [20] can be described thus: p53 small molecule agonists, cell-based qHTS assay (AID 1963582; active means well fitted activation curve with a large enough effect in the signal ratio in the repeat runs, not every such curve was filed as active; the % refers to the signal ratio). In outline:
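Cells carrying a p53-responsive bla reporter are treated with test compounds for 16 h at 37 C; beta-lactamase activity is then detected with LiveBLAzer B/G FRET substrate after 2 h at room temperature.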

Several values for one entry are separate records, joined by “and”; a condition that tells them apart may be missing. Identical values can stand only once. Records with an inconclusive call do not appear. Some compounds were tested as several samples or in several runs, with calls that do not always agree. Activity calls are given as the source filed them. Unless noted, the call rests on the fitted dose curve.

Sequence of KiSS-1 receptor (Homo sapiens) (Q969F8 whole entry, looked up): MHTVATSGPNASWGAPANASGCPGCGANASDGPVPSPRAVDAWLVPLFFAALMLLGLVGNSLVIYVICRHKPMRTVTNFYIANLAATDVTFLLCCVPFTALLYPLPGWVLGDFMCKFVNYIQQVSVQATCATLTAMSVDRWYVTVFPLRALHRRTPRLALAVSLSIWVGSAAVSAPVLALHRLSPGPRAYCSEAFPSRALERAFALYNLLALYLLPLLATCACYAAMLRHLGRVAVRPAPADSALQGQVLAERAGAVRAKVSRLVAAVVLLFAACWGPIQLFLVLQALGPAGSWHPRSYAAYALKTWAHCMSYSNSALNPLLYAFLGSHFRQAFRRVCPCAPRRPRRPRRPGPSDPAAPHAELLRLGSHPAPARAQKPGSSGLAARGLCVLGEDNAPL
Sequence of Beta-2 adrenergic receptor (Homo sapiens) (P07550 whole entry, looked up): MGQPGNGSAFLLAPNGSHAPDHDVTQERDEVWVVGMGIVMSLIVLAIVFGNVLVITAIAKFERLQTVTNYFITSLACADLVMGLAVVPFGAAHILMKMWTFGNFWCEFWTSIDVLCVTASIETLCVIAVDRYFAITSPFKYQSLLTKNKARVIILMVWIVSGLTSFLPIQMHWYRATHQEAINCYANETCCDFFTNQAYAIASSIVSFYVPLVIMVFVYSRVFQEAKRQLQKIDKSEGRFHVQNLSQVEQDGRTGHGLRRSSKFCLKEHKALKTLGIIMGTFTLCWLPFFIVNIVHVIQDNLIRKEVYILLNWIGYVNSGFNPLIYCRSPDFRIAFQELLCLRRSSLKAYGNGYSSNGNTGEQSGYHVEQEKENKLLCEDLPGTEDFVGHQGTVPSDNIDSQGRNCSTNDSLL
Sequence of Muscarinic acetylcholine receptor M1 (Homo sapiens) (P11229 whole entry, looked up): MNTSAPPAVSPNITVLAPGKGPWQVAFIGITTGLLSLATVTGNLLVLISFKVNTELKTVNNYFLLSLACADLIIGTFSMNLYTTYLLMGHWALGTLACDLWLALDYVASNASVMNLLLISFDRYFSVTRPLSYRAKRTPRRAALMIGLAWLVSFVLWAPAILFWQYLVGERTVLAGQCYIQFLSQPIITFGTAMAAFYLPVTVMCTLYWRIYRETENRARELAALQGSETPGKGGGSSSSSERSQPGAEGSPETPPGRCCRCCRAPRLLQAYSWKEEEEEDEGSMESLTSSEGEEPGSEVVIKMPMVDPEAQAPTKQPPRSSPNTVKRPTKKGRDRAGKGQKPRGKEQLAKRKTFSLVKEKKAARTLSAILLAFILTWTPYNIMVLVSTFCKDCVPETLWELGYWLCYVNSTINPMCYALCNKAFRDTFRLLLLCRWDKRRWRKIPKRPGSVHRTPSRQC
Sequence of 5-hydroxytryptamine receptor 2A (Homo sapiens) (P28223 whole entry, looked up): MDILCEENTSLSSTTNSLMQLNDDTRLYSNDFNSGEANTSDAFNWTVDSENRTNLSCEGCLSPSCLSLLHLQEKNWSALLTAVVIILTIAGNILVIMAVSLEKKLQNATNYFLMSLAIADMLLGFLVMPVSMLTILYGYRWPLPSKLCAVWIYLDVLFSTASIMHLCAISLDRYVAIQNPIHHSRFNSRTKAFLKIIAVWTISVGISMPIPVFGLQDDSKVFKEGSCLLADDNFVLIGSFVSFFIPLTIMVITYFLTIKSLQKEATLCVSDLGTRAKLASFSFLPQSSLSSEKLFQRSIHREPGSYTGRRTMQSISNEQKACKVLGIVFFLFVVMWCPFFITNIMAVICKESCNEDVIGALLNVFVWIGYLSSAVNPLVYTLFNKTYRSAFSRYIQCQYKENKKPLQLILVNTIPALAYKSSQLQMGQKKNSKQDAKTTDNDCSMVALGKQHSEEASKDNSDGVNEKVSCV

With `O=[N+]([O-])c1ccc(Oc2ccc(Cl)cc2Cl)cc1`, the Potency result in assay [1], in assay [2], in [3], in assay [4], in [5] and in assay [6] was “inactive” throughout. For the same compound, the Potency entry in [7], in assay [8], in assay [9], in assay [10], in assay [11] and in assay [12] was “inactive” in each case. The Potency entry in assay [13], in assay [14], in assay [15], in assay [16], in [17] and in assay [18] was “inactive” in each case. Moreover, the Potency result in assay [19] is “inactive”.
Consider `C=COCCCl`, for which the Potency result in assay [1], in assay [2], in assay [3], in assay [4], in [5] and in assay [6] was “inactive” each time. For the same compound, the Potency entry in [7], in assay [8], in assay [9], in [10], in assay [20] and in assay [12] was “inactive” throughout. Moreover, the Potency entry in [13], in assay [14], in [15], in [17], in assay [18] and in assay [19] was “inactive” in each case.
Turning to `Clc1nc(Cl)nc(Cl)n1`, the Potency result in [1], in [2], in assay [3], in [4], in assay [5] and in [6] was “inactive” throughout. For the same compound, the Potency result in assay [7], in [8], in [9], in assay [10], in [11] and in assay [12] was “inactive” each time. In addition, the Potency entry in assay [13], in assay [14], in assay [15], in assay [16], in assay [17] and in [18] was “inactive” each time. For the same compound, in [19], the Potency entry is “inactive”.
As to `Nc1ccc(Cc2ccc(N)cc2)cc1`, the Potency entry in assay [1], in assay [2], in [3], in assay [4], in assay [5] and in [6] was “inactive” each time. Besides, the Potency result in [7], in [8], in assay [9], in assay [10], in assay [20] and in assay [15] was “inactive” throughout. The Potency entry in assay [16], in assay [17] and in assay [19] was “inactive” throughout.
Regarding `CCOC(=O)C(C)OC(=O)c1cc(Oc2ccc(C(F)(F)F)cc2Cl)ccc1[N+](=O)[O-]` (stereo unspecified), the Potency result in assay [1], in assay [2], in assay [3], in [4], in assay [5] and in [6] was “inactive” throughout. Besides, the Potency entry in assay [7], in assay [8], in assay [9], in [10], in assay [11] and in assay [12] was “inactive” throughout. Besides, the Potency entry in assay [13], in [14], in assay [15], in assay [16], in assay [17] and in [18] was “inactive” in each case. Moreover, in [19], the Potency result is “inactive”.
As to `NC(=O)CCl`, the Potency result in [1], in assay [3], in [4], in assay [5], in assay [6] and in assay [7] was “inactive” throughout. The Potency entry in assay [8], in [9], in assay [10], in assay [11], in [12] and in assay [13] was “inactive” in each case. The Potency result in [14], in assay [15], in assay [16], in assay [17], in [18] and in assay [19] was “inactive” in each case. In assay [2], the Potency was 61.1 µM (active).
On to `CC(C)(C)OOC(=O)c1ccccc1`, for which the Potency entry in [1], in [2], in assay [3], in assay [4], in assay [5] and in assay [6] was “inactive” throughout. The Potency result in assay [7], in assay [8], in assay [9], in assay [10], in [20] and in assay [12] was “inactive” each time. In addition, the Potency entry in [14], in [15], in assay [16], in [17], in assay [18] and in assay [19] was “inactive” throughout. Also, the Potency in assay [13] was 13.3 µM (active) and inactive.
Turning to `CCCCCCCCn1cc[n+](C)c1`, the Potency result in [1], in assay [2], in assay [3], in assay [4], in [5] and in assay [6] was “inactive” throughout. Further, the Potency result in assay [7], in assay [8], in assay [9], in [10], in assay [20] and in assay [12] was “inactive” in each case. In addition, the Potency result in [14], in assay [15], in assay [17], in assay [18] and in assay [19] was “inactive” throughout. The Potency in assay [13] was 9.41 µM (active) and 3.78 µM (active) and inactive.
